From PubChem BioAssay (NCI)
Compounds without any hit were thinned out: in the full panel of roughly 83,000, 20% have a hit.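 Cell lines were cultured in 96-well plates, exposed to a single compound concentration, and assessed for percent growth 48 hours later.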 Values without a mark were called inactive. Calls of active or inactive are those of the source. Rule for the calls: active = growth percent below 10; inactive = the rest.

Columns and labels:
Test in all cases: NCI-60 one-dose screen, 48 h (100 = growth as untreated, 0 = no growth, -100 = all killed)
Conditions in all cases: 10 µM unless noted
HCT-15 colon = test system: HCT-15 colon
HT29 colon = test system: HT29 colon
SNB-75 CNS = test system: SNB-75 CNS
SNB-19 CNS = test system: SNB-19 CNS
U251 CNS = test system: U251 CNS
PC-3 prostate = test system: PC-3 prostate
SK-MEL-5 melanoma = test system: SK-MEL-5 melanoma
UACC-62 melanoma = test system: UACC-62 melanoma
LOX IMVI melanoma = test system: LOX IMVI melanoma
SK-MEL-28 melanoma = test system: SK-MEL-28 melanoma
SK-MEL-2 melanoma = test system: SK-MEL-2 melanoma
EKVX NSCLC = test system: EKVX NSCLC
SN12C renal = test system: SN12C renal
UO-31 renal = test system: UO-31 renal
TK-10 renal = test system: TK-10 renal
ACHN renal = test system: ACHN renal
CAKI-1 renal = test system: CAKI-1 renal
A498 renal = test system: A498 renal
CCRF-CEM leukemia = test system: CCRF-CEM leukemia
MOLT-4 leukemia = test system: MOLT-4 leukemia

Row | Structure (SMILES) | growth (HCT-15 colon) | growth (HT29 colon) | growth (SNB-75 CNS) | growth (SNB-19 CNS) [%] | growth (U251 CNS) | growth (PC-3 prostate) | growth (SK-MEL-5 melanoma) | growth (UACC-62 melanoma) | growth (LOX IMVI melanoma) | growth (SK-MEL-28 melanoma) | growth (SK-MEL-2 melanoma) | growth (EKVX NSCLC) | growth (SN12C renal) | growth (UO-31 renal) | growth (TK-10 renal) | growth (ACHN renal) | growth (CAKI-1 renal) [%] | growth (A498 renal) | growth (CCRF-CEM leukemia) | growth (MOLT-4 leukemia)
1 | CC/C(=C(\c1ccc(Cl)cc1)c1ccc(OCCN2CCCCC2)cc1)c1ccc(O)cc1 | 2.22% (active) | -37.2% (active) | 40.5% | 61.1 | 0.575% (active) | 30.4% | 2.53% (active) | 71% | -91.5% (active) | -63.4% (active) | 57.2% | 68% | 62.5% | 38.4% | 68.5% | 60.4% | 62.3 | 87.2% | 23.1% | -5.41% (active)
2 | COC1C(O)CC(OC2CC(OC3CC(O[C@@H]4C(=O)c5c(cc6cc(OC7CC(OC8CC(O)C(O)C(C)O8)C(O)C(C)O7)c(C)c(O)c6c5O)CC4[C@H](OC)C(=O)C(C)=O)OC(C)C3O)OC(C)C2O)OC1C (stereo not given in full) | -2.22% (active) | -19.8% (active) | -80.9% (active) | 11.2 | 1.19% (active) | -1.97% (active) | -40.4% (active) | -30.3% (active) | -2.05% (active) | -20.6% (active) | -41.9% (active) | 3.71% (active) | 7.44% (active) | -27.7% (active) | -8.69% (active) | 5.29% (active) | 16.9 | -44.1% (active) | 4.37% (active) | -6.83% (active)
3 | COc1cc2c(c(OC)c1OC)C(=O)CC(c1cccc(C(=O)Nc3ccccc3Br)c1)O2 (stereo not given) | 88.1% | 84% | 76.2% | 88.4 | 94.8% | 68.4% | 80.2% | 80.8% | 84.2% | 104% | 87.7% | 99.1% | 80% | 70.2% | 94.2% | 89.7% | 84.6 | 91% | 68.9% | 68.6%
4 | O=C1CCC(C(=O)N/N=C/c2cc(F)ccc2F)N1 (stereo not given) | 98.6% | 106% | 80.7% | 98.9 | 98% | 95.8% | 100% | 98.1% | 95.1% | 108% | 97.8% | 100% | 96.6% | 92.4% | 104% | 100% | 98 | 106% | 103% | 101%
5 | COC1/C=C/OC2(C)Oc3c(C)c(O)c4c(O)c(c(/C=N/N(c5ccccc5)c5ccccc5)c(O)c4c3C2=O)NC(=O)C(C)=C/C=C/C(C)C(O)C(C)C(O)C(C)C(OC(C)=O)C1C (stereo not given) | 41.4% | 45.5% | 66.9% | 71.2 | 41.8% | 38.7% | -98.8% (active) | 48.3% | 47.4% | 39.1% | 82.2% | 67% | 70.9% | 65.8% | 55.8% | 65% | 66.8 | 91.3% | 21.7% | 35.1%
6 | CN(C)/C(N)=N/N=C(\c1ccccc1)c1ccccn1 | 90.5% | 110% | 101% | 106 | 96.7% | 81.5% | 95.5% | 105% | 93% | 113% | 106% | 112% | 99.4% | 83.6% | 94.6% | 95.7% | 97.1 | 105% | 81.4% | 91.5%
7 | CN1C(=O)/C(=C/c2ccc(C(=O)Nc3ncc(Cc4cc(Cl)ccc4Cl)s3)cc2)SC1=S | 49% | 64% | 63.1% | 87.8 | 82.7% | 65.8% | 67% | 34.2% | 41.7% | 77% | 101% | 67% | 87.7% | 63.4% | 79.6% | 58.8% | 30.2 | 77.4% | 62.9% | 70.8%
8 | CCCCCCCCCCOC(=O)c1nn(C(C)=O)c2cc(C)c(C)cc12 | 98.8% | 92.1% | 115% | 105 | 93.3% | 73.7% | 99.5% | 93.3% | 87.9% | 109% | 104% | 91.6% | 102% | 71.7% | 104% | 97.1% | 88.8 | 79.1% | 92.2% | 82.7%
